These molecules were tested against AMP-activated protein kinase, AMPK (Homo sapiens) (UniProt P54646+O43741+P54619+Q9UGJ0+Q9Y478+Q13131+Q9UGI9) (assay: AMP-dependent Kinase enzyme assay. An in vitro enzyme assay that detects ADP turnover that is directly proportional to AMPK activity. This uses naive AMPK that is activated during the assay with MK-8722). Settings: 30 µM.
Assay type: functional
Set-up: scale not given: direction of the effect not stated beside the values

Point of comparison: `Cc1cc(N2CCOC(c3ccccn3)C2)nc(N)n1` (centres undefined), Percent Effect 10.1%. Against it:
- FC(F)(F)c1cccc(OC2CCN(Cc3ncc[nH]3)CC2)c1 — lower, 7.66%
- COc1cc(C(=O)O)ccc1OCC(=O)NCCc1ccccc1 — lower, 2.55%
- Cc1occc1C(=O)Nc1ccc(C(=O)NC[C@H]2CCCN2)cc1 — lower, -9.02%
- O=C(NC1CCCCC1)N1CCC(n2cc(-c3ccccn3)nn2)CC1 — lower, -1.68%
- Cc1nnsc1CNC(=O)Nc1cccc(N2CCN(C)C2=O)c1 — lower, -11%
- CC(Cn1cncc1-c1cnn(Cc2ccccc2)c1)N1CCCCC1 (centres undefined) — lower, 7.07%
- Cn1ccnc1-c1cn(CCCc2nnc(N)s2)nn1 — lower, -15.1%
- CNS(=O)(=O)CC(=O)NCc1cc2c(s1)CCC(C)(C)C2 — lower, -1.02%
- Clc1cc(NCc2ncc[nH]2)nc2[nH]ccc12 — higher, 24.1%
- Cc1nc(CNC(=O)Nc2cc(F)ccc2N2CCN(C)CC2)no1 — higher, 13.3%
- COc1cc2c(cc1CNCc1cccnc1OC)OC(C)C2 (centres undefined) — lower, 0.485%
- O=C(Cc1ccc(Cl)s1)Nc1ccc2c(c1)C(=O)NC2=O — higher, 68.3%
- Cc1cc(N2CCCC(N(C)C)C2)n2nc(C)cc2n1 (centres undefined) — lower, -1.24%
- O=C1CCC(C(=O)N2CCC(Cn3cc(C4CCCC4)nn3)CC2)=NN1 — lower, -8.82%
- NCc1ccnc(Oc2ccccc2)c1 — lower, -5.26%
- NC1CCCN(Cc2cccc(C(F)(F)F)c2)C1=O (centres undefined) — lower, -0.911%
- O=C(NCc1nnnn1-c1ccccc1)c1ccc(C2CCCO2)s1 (centres undefined) — lower, 1.57%
- CCn1cnnc1CNC(=O)c1ccc(Br)cc1F — lower, -10.5%

Source: ChEMBL document CHEMBL3988442, “University of Dundee, Small-Polar-MMV Screening Library” (2021)
